High-throughput results from PubChem.
Yp Topo-I inh: inhibitors of Yersinia pestis topoisomerase I; Y. pestis Topo-I cleavage product accumulation, plate reader; activity, % at 10 µM; 0.064% of 360,000 active; AID 504884; in the data active means activity above about 50%, passing the limit was not always enough
Mtb BioA inh: inhibitors of Mycobacterium tuberculosis BioA enzyme; purified M. tuberculosis BioA enzyme, plate reader; inhibition, % at 9.99 µM; 0.096% of 360,000 active; AID 602481; in the data active means inhibition above about 40%
TcdB inh: TcdB glycohydrolase inhibition. P18177. TcdB glycohydrolase enzymatic assay, plate reader. inhibition, % at 9.99 µM. 0.24% of 350,000 active. AID 652162; in the data active means inhibition above about 10%
FadD28 FP inh: M. tuberculosis FadD28 bisubstrate binding inhibition; FadD28 bisubstrate probe binding, fluorescence polarization; inhibition, % at 12.5 µM; 0.22% of 360,000 active; AID 588549; in the data active means inhibition above about 8.5%, passing the limit was not always enough
DUSP3 inh: DUSP3 (human) phosphatase inhibition; 0.52% of 290,000 active; P51452; inhibition, % at 13.3 µM; recombinant VHR phosphatase, pNPP absorbance; AID 1654; in the data active means inhibition above about 50%
MazF activator: MazEF (E. coli) toxin RNase activation | P0AE70 | FAM/BHQ RNA-DNA oligo cleavage fluorescence, 5 h | activation, % at 20 µM | 0.32% of 350,000 active | AID 504720; in the data active means activation above about 50%
Active calls of the source: *. In the library only some 1% were active in any assay of this set; here they are far more common.

COc1cc(/C=C2/C(=O)N(C)C(=S)N2C)ccc1OCc1cccc(F)c1 was read as Yp Topo-I inh 7.1, Mtb BioA inh -0.1, TcdB inh -0.4, FadD28 FP inh 0.5, DUSP3 inh -3.8 and MazF activator 65.7*.
For CCC(C)NC(=O)Nc1ccccc1C (stereo not given) the results were Yp Topo-I inh -0.7, Mtb BioA inh -1.1, FadD28 FP inh -1.1, DUSP3 inh 51.6* and MazF activator -1.0.
For C(=C\CSc1nnnn1-c1ccccc1)/CSc1nnnn1-c1ccccc1 the results were Yp Topo-I inh 60.2*, Mtb BioA inh 2.1, FadD28 FP inh -4.0, DUSP3 inh 25.9 and MazF activator -1.0.
`CCS(=O)(=O)Nc1ccc2c(c1)C(=O)N(C)[C@H]1CC[C@H](CC(=O)OC)O[C@@H]1CO2` gave TcdB inh -0.8.
`NC(=O)NN=C1CC2CC1C1C=CCC21` (stereo not given) gave Yp Topo-I inh -3.4, TcdB inh 13.6*, FadD28 FP inh -2.0 and MazF activator 3.1.
For Cc1cccc(C)c1NC(=O)COC(=O)c1c2c(nc3ccccc13)/C(=C\c1ccc3c(c1)OCO3)CCC2 the results were Yp Topo-I inh -6.2, TcdB inh 0.0, FadD28 FP inh -3.3, DUSP3 inh 5.4 and MazF activator -9.5.
COc1ccc(S(=O)(=O)N(C)CC(=O)N2CCN(C)CC2)cc1Cl was read as Yp Topo-I inh 9.6, Mtb BioA inh -0.6, TcdB inh 2.5, FadD28 FP inh -0.6, DUSP3 inh 52.8* and MazF activator -2.3.
`O=C(Cc1ccccc1F)NNC(=O)c1cccs1` gave Yp Topo-I inh -2.5, Mtb BioA inh 0.5, TcdB inh -0.3, FadD28 FP inh -0.9 and MazF activator 1.4.
`CCOc1cccc(C2c3c(oc4cc(C)c(C)cc4c3=O)C(=O)N2CCCN(C)C)c1` (stereo not given) gave DUSP3 inh 50.3*.
CCCN(C)C[C@H]1OCCCC[C@@H](C)Oc2ccc(NS(=O)(=O)c3ccccc3)cc2C(=O)N([C@@H](C)CO)C[C@H]1C was read as Mtb BioA inh -3.5 and TcdB inh 0.0.
`O=C(NC1CCCCC1)N1CC(=O)N2[C@H](CO)[C@@H](c3ccc(-c4ccccc4)cc3)[C@H]2C1` gave TcdB inh 1.2.
`N#C[C@H]1[C@@H](c2ccccc2-c2cccc(F)c2)[C@H](CO)N1C(=O)C1CC1` gave TcdB inh 3.1.
For CCc1ccc(/C=C/C(=O)C2C(=O)c3ccccc3C2=O)cc1 the results were Yp Topo-I inh 0.5, FadD28 FP inh 13.4*, DUSP3 inh -7.8 and MazF activator -10.4.
Screening CCCC#Cc1cnc2c(c1)C(=O)N([C@@H](C)CO)C[C@H](C)[C@H](CN(C)C(=O)CN1CCOCC1)O2 returned Mtb BioA inh -0.3 and TcdB inh 0.2.
`CSc1ccc(-c2nc3cnccn3c2Nc2ccc3c(c2)OCO3)cc1` gave Yp Topo-I inh 4.0, Mtb BioA inh 61.5*, FadD28 FP inh 1.5, DUSP3 inh 27.3 and MazF activator -3.0.
Cc1ccc(-c2ccc([C@H]3[C@@H](CO)N4C(=O)CN(C(=O)c5ccc(F)cc5)C[C@@H]34)cc2)cc1 was read as TcdB inh -0.7.
Cc1oc(-c2ccc(Cl)cc2)nc1CN1CCCC(C(=O)N2CCN(C(=O)c3ccco3)CC2)C1 (stereo not given) was read as Yp Topo-I inh -1.6, Mtb BioA inh 0.2, TcdB inh 2.2, FadD28 FP inh -4.4, DUSP3 inh 52.3* and MazF activator 5.3.
For CO[C@@H]1CN(C)C(=O)c2cc(NC(=O)CC(F)(F)F)ccc2OC[C@H](C)N(C(C)=O)C[C@@H]1C the results were TcdB inh 0.1.
Screening CCC(C(=O)N1CCN(Cc2ccc3c(c2)OCO3)CC1)n1c(=O)[nH]c2ccccc2c1=O (stereo not given) returned Yp Topo-I inh 9.1, Mtb BioA inh 0.2, TcdB inh 0.9, FadD28 FP inh -0.3, DUSP3 inh 51.2* and MazF activator 6.6.
CCC(=O)N1C[C@@H](C)[C@@H](OC)CN(C)C(=O)c2cc(NS(=O)(=O)CC)ccc2OC[C@@H]1C was read as Mtb BioA inh -0.6 and TcdB inh -0.2.
For CCS(=O)(=O)Nc1ccc2c(c1)C(=O)N(C)C[C@@H](OC)[C@H](C)CN(Cc1ccccn1)[C@H](C)CO2 the results were Mtb BioA inh -0.3 and TcdB inh 0.4.
`CC(=O)c1ccc2c(c1)C1C=CCC1C(c1ccc(S(=O)(=O)N3CCOCC3)cc1)N2` (stereo not given) gave Yp Topo-I inh 0.9, FadD28 FP inh -4.6, DUSP3 inh -1.6 and MazF activator 1.7.
Cc1cccc(NC(=O)CSc2nc3[nH]ncc3c(=O)n2-c2ccccc2)c1 was read as DUSP3 inh 39.0.
Screening Nc1nc(CSc2nc3ccccc3s2)nc(N2CCOCC2)n1 returned Yp Topo-I inh 0.7, TcdB inh -0.6, FadD28 FP inh -5.2, DUSP3 inh 53.0* and MazF activator -2.0.
For O=c1c(C(c2ccc(F)cc2)c2c(O)nc3n(c2=O)CCS3)c(O)nc2n1CCS2 the results were Yp Topo-I inh 3.2, TcdB inh -0.2, FadD28 FP inh -2.1, DUSP3 inh -11.3 and MazF activator 288.6*.
`COCC(=O)Nc1ccc2c(c1)C(=O)N(C)C[C@H](OC)[C@@H](C)CN(Cc1cccc(F)c1)[C@@H](C)CO2` gave Mtb BioA inh 18.1 and TcdB inh -0.9.
For C[C@@H]1CCCCO[C@H](CN(C)C)[C@@H](C)CN([C@@H](C)CO)C(=O)c2cc(NS(=O)(=O)c3cccs3)ccc2O1 the results were Mtb BioA inh -1.3 and TcdB inh -0.6.
CN1c2ccc(-c3ccc(F)cc3)cc2[C@@H]2[C@@H](CCN2C(=O)Nc2ccc(F)cc2)[C@@H]1CO was read as Mtb BioA inh 0.8.
Screening O=C(Nc1cc([N+](=O)[O-])ccc1O)c1ccc2c(c1)C(=O)N(Cc1ccco1)C2=O returned Yp Topo-I inh -6.7, Mtb BioA inh 1.4, TcdB inh -2.1, FadD28 FP inh 12.0*, DUSP3 inh -7.2 and MazF activator -0.5.
CO[C@H]1CN(C)C(=O)c2ccc(NC(=O)C3CC3)cc2OC[C@@H](C)N(Cc2cccc(F)c2)C[C@@H]1C was read as Mtb BioA inh -0.8.
C[C@H](CO)N1C[C@H](C)[C@@H](CN(C)C(=O)Nc2ccc3c(c2)OCO3)Oc2cc(C3=CCCCC3)ccc2S1(=O)=O was read as Mtb BioA inh -1.1 and TcdB inh -2.4.
